Reference: the supplement of paper PMC6555819

Key:
Assay in all cases: PBM binding z-score (relative to random genomic background probes); higher = stronger binding; sequences stand for … in GC…GCGATTGACAGCGTAGAATGAAGG
[1] = test system: FXR:RXRa (NR concentration 270 nM, RXRa partner concentration 90 nM)
In short: (§1)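 Probes were double-stranded and carried 34-nt variable regions with direct-repeat seeds, single-nucleotide variants, half-site ablations and random human genomic background sequences, printed on custom Agilent 4×180K protein-binding microarrays. Arrays were incubated 1 h with ligand-free nuclear receptor dimers in PBS pH 7.4, 2% milk, 0.02% Triton X-100, 1 mM DTT, 0.2 mg/mL BSA and 0.4 mg/ml salmon testes DNA. Antibodies against each partner (one per run) detected binding, and scanned fluorescence was regression-normalized. Binding z-scores use the random background probes as reference.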

[2] = test system: LXRa:RXRa (NR concentration 270 nM, RXRa partner concentration 90 nM)
In short: as §1

[3] = test system: LXRa homodimer (NR concentration 270 nM)
In short: as §1

[4] = test system: LXRb:RXRa (NR concentration 270 nM, RXRa partner concentration 90 nM)
In short: as §1

[5] = test system: LXRb homodimer (NR concentration 270 nM)
In short: as §1

[6] = test system: PPARa:RXRa (NR concentration 270 nM, RXRa partner concentration 90 nM)
In short: as §1

[7] = test system: PPARg:RXRa (NR concentration 180 nM, RXRa partner concentration 90 nM)
In short: as §1

[8] = test system: PPARg:RXRa 270nM:90nM, anti-RXR (NR concentration 270 nM, RXRa partner concentration 90 nM)
In short: as §1

[9] = test system: PPARg:RXRa 30nM:10nM, anti-RXR (NR concentration 30 nM, RXRa partner concentration 10 nM)
In short: as §1

[10] = test system: PPARg:RXRa 90nM:30nM, anti-RXR (NR concentration 90 nM, RXRa partner concentration 30 nM)
In short: as §1

[11] = test system: PPARg:RXRa DBDmut IVT, anti-RXR (DBD mutation: RXRa K156A/R161A, NR concentration 270 nM, RXRa partner concentration 90 nM)
In short: as §1

[12] = test system: PPARg:RXRa IVT, anti-PPARg (NR concentration 270 nM, RXRa partner concentration 90 nM)
In short: as §1

[13] = test system: PPARg DBDmut:RXRa IVT, anti-PPARg (DBD mutation: PPARg1 K132A/R137A, NR concentration 270 nM, RXRa partner concentration 90 nM)
In short: as §1

[14] = test system: PPARg DBDmut IVT, anti-PPARg (DBD mutation: PPARg1 K132A/R137A, NR concentration 270 nM)
In short: as §1

[15] = test system: PPARg homodimer (NR concentration 180 nM)
In short: as §1

[16] = test system: PXR:RXRa (NR concentration 270 nM, RXRa partner concentration 90 nM)
In short: as §1

[17] = test system: PXR homodimer (NR concentration 270 nM)
In short: as §1

[18] = test system: RARa:RXR (NR concentration 270 nM, RXRa partner concentration 90 nM)
In short: as §1

[19] = test system: RARa homodimer (NR concentration 270 nM)
In short: as §1

[20] = test system: RARb:RXRa (NR concentration 270 nM, RXRa partner concentration 90 nM)
In short: as §1

Sequence GCTATGAGTTGAAAGGGCAACCGAATGATTCTCG has a PBM binding z-score [1] of 1.13, a PBM binding z-score [2] of 1.19 and a PBM binding z-score [3] of -0.0384. For the same sequence, the PBM binding z-score [4] was 1.24, the PBM binding z-score [5] was -0.412 and the PBM binding z-score [6] was 3.11. It also gave a PBM binding z-score [7] of 2.75, a PBM binding z-score [8] of 3.86 and a PBM binding z-score [9] of 1.58. For the same sequence, the PBM binding z-score [10] was 3.23, the PBM binding z-score [11] was 0.245 and the PBM binding z-score [12] was 0.754. For the same sequence, the PBM binding z-score [13] was 0.0157, the PBM binding z-score [14] was -0.588 and the PBM binding z-score [15] was 0.982. For the same sequence, the PBM binding z-score [16] was 1.62, the PBM binding z-score [17] was -0.0077 and the PBM binding z-score [18] was 2.66. For the same sequence, the PBM binding z-score [19] was 0.195 and the PBM binding z-score [20] was 2.45.

Sequence CGTCCAATGTCATAGGAGGTCAGTGAAGACAGAT has a PBM binding z-score [1] of 3.22, a PBM binding z-score [2] of 4.74 and a PBM binding z-score [3] of 1.21. It also gave a PBM binding z-score [4] of 2.36, a PBM binding z-score [5] of 0.0659 and a PBM binding z-score [6] of 2.66. For the same sequence, the PBM binding z-score [7] was 0.938, the PBM binding z-score [8] was 0.958 and the PBM binding z-score [9] was 0.0922. It also gave a PBM binding z-score [10] of 0.565, a PBM binding z-score [11] of 0.186 and a PBM binding z-score [12] of 1.95. It also gave a PBM binding z-score [13] of 0.476, a PBM binding z-score [14] of 0.254 and a PBM binding z-score [15] of 1.72. For the same sequence, the PBM binding z-score [16] was 3.91, the PBM binding z-score [17] was 0.941 and the PBM binding z-score [18] was 2.69. It also gave a PBM binding z-score [19] of 0.765 and a PBM binding z-score [20] of 2.9.

Sequence CGAACTTGGTCATTGACAGGACAGTGAATAGTAA has a PBM binding z-score [1] of 0.086, a PBM binding z-score [2] of -0.0975 and a PBM binding z-score [3] of -0.179. It also gave a PBM binding z-score [4] of 0.228, a PBM binding z-score [5] of -0.101 and a PBM binding z-score [6] of 0.267. The PBM binding z-score [7] was 0.262, the PBM binding z-score [8] was 0.00224 and the PBM binding z-score [9] was -0.244. It also gave a PBM binding z-score [10] of -0.0611, a PBM binding z-score [11] of 0.617 and a PBM binding z-score [12] of 0.897. It also gave a PBM binding z-score [13] of 0.111, a PBM binding z-score [14] of 0.232 and a PBM binding z-score [15] of 0.209. It also gave a PBM binding z-score [16] of 0.0575, a PBM binding z-score [17] of 0.147 and a PBM binding z-score [18] of 0.48. It also gave a PBM binding z-score [19] of 0.507 and a PBM binding z-score [20] of 0.912.

ATCTCTAGGTAACCAAGTTCTGTGAATGCCGAAC was tested, and the PBM binding z-score [1] was 0.602, the PBM binding z-score [2] was 0.255 and the PBM binding z-score [3] was 0.186. It also gave a PBM binding z-score [4] of 0.427, a PBM binding z-score [5] of 0.457 and a PBM binding z-score [6] of 0.701. It also gave a PBM binding z-score [7] of 0.399, a PBM binding z-score [8] of 0.795 and a PBM binding z-score [9] of 0.343. The PBM binding z-score [10] was 0.427, the PBM binding z-score [11] was 3.07 and the PBM binding z-score [12] was 2.82. For the same sequence, the PBM binding z-score [13] was 0.454, the PBM binding z-score [14] was 0.664 and the PBM binding z-score [15] was 0.688. The PBM binding z-score [16] was 0.262, the PBM binding z-score [17] was 0.109 and the PBM binding z-score [18] was 0.329. For the same sequence, the PBM binding z-score [19] was 0.574 and the PBM binding z-score [20] was 0.423.

CCTTACGCGTCACGAGGTTATAGCACGACGAGCG was tested, and the PBM binding z-score [1] was 0.529, the PBM binding z-score [2] was 0.868 and the PBM binding z-score [3] was 0.107. It also gave a PBM binding z-score [4] of 0.95, a PBM binding z-score [5] of 0.329 and a PBM binding z-score [6] of 1.44. The PBM binding z-score [7] was 1.08, the PBM binding z-score [8] was 0.331 and the PBM binding z-score [9] was -0.172. For the same sequence, the PBM binding z-score [10] was -0.00609, the PBM binding z-score [11] was 0.147 and the PBM binding z-score [12] was 0.154. The PBM binding z-score [13] was 0.124, the PBM binding z-score [14] was 0.548 and the PBM binding z-score [15] was 1.05. The PBM binding z-score [16] was 1.03, the PBM binding z-score [17] was 0.532 and the PBM binding z-score [18] was 1.15. The PBM binding z-score [19] was 0.761 and the PBM binding z-score [20] was 0.811.

ACAGAAAGGTGATGAAGGTAACTCAGGCTATCAT showed a PBM binding z-score [1] of 0.335, a PBM binding z-score [2] of 0.618 and a PBM binding z-score [3] of 0.115. The PBM binding z-score [4] was 0.477, the PBM binding z-score [5] was -0.456 and the PBM binding z-score [6] was 1.51. It also gave a PBM binding z-score [7] of 1.02, a PBM binding z-score [8] of 1.12 and a PBM binding z-score [9] of 0.27. For the same sequence, the PBM binding z-score [10] was 0.787, the PBM binding z-score [11] was 0.962 and the PBM binding z-score [12] was 1.45. For the same sequence, the PBM binding z-score [13] was 0.665, the PBM binding z-score [14] was 0.683 and the PBM binding z-score [15] was 0.688. For the same sequence, the PBM binding z-score [16] was 0.335, the PBM binding z-score [17] was 0.0962 and the PBM binding z-score [18] was 0.91. For the same sequence, the PBM binding z-score [19] was 0.63 and the PBM binding z-score [20] was 1.74.
